# Compound activity: PubChem, National Center for Advancing Translational Sciences (NCATS)
# Six1-Eya2 blk: inhibitors of human Six1/Eya2 interaction | actives 0.56% (n = 360,000) | AlphaScreen GST-Six1/His-Eya2 binding, biochemical; hits give low values | AID 651725 | Q15475+O00167 | activity change, % (test concentration not listed); in the data active = activity change below about -65%; inconclusive = mostly about -30% to -63%
#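 Homogeneous AlphaScreen proximity assay pairing GST-Six1 with His-tagged Eya2 (added as 5X mix: 250 nM and 500 nM) in 50 mM Tris pH 8.0, 300 mM NaCl, 1 mM TCEP. Glutathione donor and nickel acceptor beads; 1 h, 37 °C, dark.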
# BAZ2B inh: BAZ2B (human) inhibition. Q9UIF8. AlphaScreen BAZ2B-H3K14Ac peptide displacement. Potency, µM (highest dose often 114 µM), actives largely listed as inhibitors. actives 4.4% (n = 360,000); also: nearly all actives have a fitted effect of over 60% in size
#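 AlphaScreen displacement: compounds (up to 110uM) incubated 30 min at room temperature with a preformed 50 nM BAZ2B/50 nM biotinylated H3K14Ac peptide complex in PBS pH 7.4 with Tween-20. Donor and acceptor beads at 10 ug/mL final added, 20 min light-protected before reading.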
# CtBP-E1A inh: blocks the CtBP interaction with E1A; AlphaScreen GST-E1A/His-CtBP binding, 1536-well; hits give low values; actives 0.49% (n = 340,000); activity change, % (test concentration not listed); in the data active = activity change below about -65%; inconclusive = mostly about -30% to -63%
#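 Homogeneous bead-based format: GST-tagged E1A captured on glutathione donor beads, His-tagged CtBP on nickel acceptor beads; compounds precede bead addition by 2 h at 37 °C.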
# HP1b binding inh: HP1-beta chromodomain-methylated histone interaction inhibition | P83916 | AlphaScreen HP1-beta / biotin-H3K9me3 peptide binding | Potency, µM (highest dose often 114 µM), most hits filed as inhibitors | actives 0.56% (n = 390,000) | AID 540317; also: nearly all actives have a fitted effect of over 70% in size
#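 AlphaScreen: HP1-beta (50 nM) preformed 30 min with biotin-H3(1-18)K9me3 peptide (50 nM) in PBS pH 7.4, 0.01% Tween-20. Compound added for 30 min at RT, then streptavidin donor/nickel chelate acceptor beads (10 ug/mL) for 30 min.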
# G9a inh: blocks human histone lysine methyltransferase G9a | Q96KQ7 | G9a H3K9 monomethylation, AlphaScreen, 2 h | Potency, µM (highest dose often 102 µM), actives largely listed as inhibitors | actives 8.8% (n = 350,000) | AID 504332; also: nearly all actives have a fitted effect of over 75% in size
#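 Quantitative HTS format: methyltransferase activity on a biotin-tagged H3K9 peptide is measured by AlphaScreen, using a rabbit anti-monomethyl-H3K9 antibody with streptavidin donor and anti-IgG acceptor beads. Final levels are 20 nM enzyme, 500 nM peptide, 20 uM SAM; 2 h RT.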
# JMJD2A Tudor: inhibitors of human JMJD2A Tudor domain; AlphaScreen JMJD2A-Tudor / H3K4me3 peptide binding; Potency, µM (titrated, usually from 114 µM), most hits filed as inhibitors; actives 4.4% (n = 390,000); AID 504339; also: nearly all actives have a fitted effect of over 50% in size
# Target sequence (O75164 whole entry, looked up, the tested form may be a part): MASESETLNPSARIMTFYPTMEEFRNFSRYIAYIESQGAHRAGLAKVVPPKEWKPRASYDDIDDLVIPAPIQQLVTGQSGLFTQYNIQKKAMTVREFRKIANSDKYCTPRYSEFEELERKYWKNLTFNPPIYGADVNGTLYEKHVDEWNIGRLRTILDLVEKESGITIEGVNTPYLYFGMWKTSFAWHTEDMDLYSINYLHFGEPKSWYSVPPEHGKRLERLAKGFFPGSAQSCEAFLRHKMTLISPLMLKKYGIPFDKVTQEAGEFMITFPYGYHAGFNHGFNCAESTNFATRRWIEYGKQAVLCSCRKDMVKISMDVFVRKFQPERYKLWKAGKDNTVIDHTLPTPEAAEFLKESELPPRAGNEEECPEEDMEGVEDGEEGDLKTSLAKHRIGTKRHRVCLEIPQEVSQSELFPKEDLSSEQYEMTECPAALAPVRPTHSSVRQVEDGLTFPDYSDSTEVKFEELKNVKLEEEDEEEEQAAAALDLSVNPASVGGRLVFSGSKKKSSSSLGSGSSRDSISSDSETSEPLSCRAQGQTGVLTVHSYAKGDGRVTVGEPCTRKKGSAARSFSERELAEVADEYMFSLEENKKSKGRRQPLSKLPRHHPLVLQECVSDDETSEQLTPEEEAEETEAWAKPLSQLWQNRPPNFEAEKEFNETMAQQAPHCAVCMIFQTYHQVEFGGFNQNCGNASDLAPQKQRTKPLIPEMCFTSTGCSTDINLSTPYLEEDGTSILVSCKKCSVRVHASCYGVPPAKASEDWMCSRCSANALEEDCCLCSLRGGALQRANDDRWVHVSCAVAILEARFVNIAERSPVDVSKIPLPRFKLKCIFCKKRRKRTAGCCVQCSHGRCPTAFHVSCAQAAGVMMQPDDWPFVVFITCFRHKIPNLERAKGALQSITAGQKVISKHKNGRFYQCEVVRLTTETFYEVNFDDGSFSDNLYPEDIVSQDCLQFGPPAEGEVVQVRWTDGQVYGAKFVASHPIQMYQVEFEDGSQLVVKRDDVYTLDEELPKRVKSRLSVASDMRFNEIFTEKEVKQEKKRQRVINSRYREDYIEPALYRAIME
# Hits are given with their value; – = inactive; ? = inconclusive; · = no result given; [ ] = another dose, or the depositor's remark. An excerpt weighted towards active compounds, which were near 10% of everything screened. Unless noted, calls follow the shape of the dose curve; as a rule, active = well fitted inhibition curve with a large enough effect; inconclusive = small, poorly fitted or top-dose-only effect; inactive = no such curve, though single readings can be large or run the other way.
SMILES,Six1-Eya2 blk,BAZ2B inh,CtBP-E1A inh,HP1b binding inh,G9a inh,JMJD2A Tudor
Cc1ccc(-c2ccc(/C=N/N=C3/NC(=O)C(CC(=O)O)S3)o2)c([N+](=O)[O-])c1 (stereo not drawn),–,?,–,–,–[2.33 µM],–
COc1ccc2c(CNC3CCCCCC3)c(C(=O)O)n(Cc3ccc(C)cc3)c2c1,·,?,·,–,?,–
COc1ccccc1/C=N/NC(=O)c1cccc(OC(F)(F)C(F)F)c1,–,–,–,–,–,–
Cc1cc(NN)nc2ccc(Cl)cc12,–,–,–,–,14.1µM,?
CC1CCC(C(C)C)C(OC(=O)COC(=O)c2ccc(=O)[nH]c2)C1 (stereo not drawn),–,–,–,–,–,–
O=C1CNC(=S)N1CCOc1ccccc1,–,–,–,–,–,–
COCO[C@H]([C@@H](C)C=C(Br)Br)[C@@H](C)COCc1ccc(OC)cc1,·,·,·,–,·,–
Cc1ccc(S(=O)(=O)N2CCN(C(=O)CN3C(=O)NC4(CCOc5ccccc54)C3=O)CC2)cc1 (stereo not drawn),–,–,–,–,56.2µM,–
CCOc1ccc(C(=O)Nc2cccc(C)n2)cc1,–,–,–,–,50.1µM,–[11.4 µM]
O=C(c1cccc(-n2cccc2)c1)N1CCN(S(=O)(=O)c2c(F)cccc2F)CC1,–,–,–,?,–,35µM
COc1ccc(-n2ncc(C(=O)NCCc3ccsc3)c2C2CCN(C(=O)OC(C)(C)C)CC2)cc1,·,–,·,–,–,–
Cn1nc([N+](=O)[O-])c(C(C#N)c2ccccn2)c(Cl)c1=O (stereo not drawn),–,–,·,–,11µM,–
Cc1ccc2c(c1)C(=O)c1c(C(=O)O)cccc1-2,–,–,·,–,–,–[11.4 µM]
CC(C)(C)c1nc(SCC(=O)NCc2ccco2)c2ccccc2n1,–,?,–,–,50µM,–
CCOP(=O)(O)c1ccccc1OCCOc1ccccc1P(=O)(O)OCC,–,?,–,–,45µM,–
Cc1ccnc(NCc2c(O)ccc3ccccc23)c1,–,?,·,–,·,–
CCC(C)NCCOCCOc1ccc(F)cc1 (stereo not drawn),–,?,–,?,?,3.2µM
CSc1ccc(CNC(=O)c2cc3c(=O)n(Cc4ccco4)ccc3nc2C)cc1,·,–,·,–,–,–
Cc1ccc(NC(=O)CCS(=O)(=O)c2ccc3nc(C)sc3c2)cc1,–,–,–,–,–,–
C=CCN1CCN(C(=O)CSc2ccccc2)CC1,–,–,·,–,–,–
COc1cc(CNCc2c[nH]c3ccccc23)cc(OC)c1,–,56µM,–,?,14µM,3.5µM
CCn1nc(C(=O)Nc2ccccc2N2CCCC2)c2ccccc2c1=O,–,40µM,?,?,25µM,35µM
COc1ccc(CCNc2ccc(C)cc2)cc1,–,?,–,?,?,40µM
COC(=O)c1ccccc1NC(=O)CNc1cc(Cl)ccc1N1CCOCC1,–,–,–,–,45µM,–
c1csc(-c2nc3ccccc3s2)c1,–,–,–,–,20µM,–
SMILES,Six1-Eya2 blk,BAZ2B inh,CtBP-E1A inh,HP1b binding inh,G9a inh,JMJD2A Tudor
CC(NC(=O)C1CCN(c2nc3ccccc3nc2C(F)(F)F)CC1)c1ccccc1 (stereo not drawn),·,–,·,–,?,?
CC(=O)C1=C(O)C(=O)N(c2ccc(Br)cn2)C1c1ccccc1[N+](=O)[O-] (stereo not drawn),–,–,–,–,39.8µM,–
CCN(CC)c1ccc(NC(=O)c2cccc(F)c2)c(C)c1,–,–,–,–,28.2µM,?
Cc1cc(NC(=O)CSc2ncccn2)no1,–,–,–,–,?,?
O=c1cccccc1NN=C1CCCCC1,–,?,–,–,·,?
COc1cccc(C2=Nn3c(nnc3-c3cc(OC)ccc3OC)SC2)c1,·,·,·,·,·,–
COc1ccc(NC(=O)CN2CCc3ccccc3C2)c(OC)c1,–,–,–,–,·,–
COc1ccc(N=Cc2nc(-c3ccccc3)oc2OC(=O)c2ccccc2)cc1,–,–,·,–,–,–
CC(C)c1ccc(O)c(NC(=S)NC(=O)c2cccnc2)c1,–,–,–,–,–,–
COC(=O)c1ccc(N2C(=O)CC(Sc3n[nH]c(C)n3)C2=O)cc1 (stereo not drawn),–,–,–,–,2µM,–[11.4 µM]
O=C1SC(Nc2ccccc2)C(=O)N1c1ccccc1 (stereo not drawn),·,·,·,–,·,–
COc1ccc(-n2ncc(C(=O)N3CCN(Cc4ccccc4)CC3)c2C2CCN(C(=O)OC(C)(C)C)CC2)cc1,·,–,·,–,?,–
COc1ccc(-c2nc(SCC(=O)NC(C)CCc3ccccc3)n[nH]2)cc1 (stereo not drawn),·,–,·,–,–,–
COC(=O)c1sc(NC(=S)NC(=O)c2cc(OC)c(OC)c(OC)c2)nc1C,–,–,·,–,71µM,–
COc1cc([N+](=O)[O-])ccc1NC(=S)NNC(=O)c1ccc2c(c1)OCO2,–,?,?,?,8.9µM,50µM
CCC(NC(=O)Nc1ccc(OC)c(OC)c1)c1c(-n2cccc2)sc2c1CCN(C)C2 (stereo not drawn),·,50µM,·,?,?,?
CCn1c(CSc2nnc(-c3cccnc3)n2-c2ccccc2C)nc2cc(C(=O)O)ccc21,·,?,·,·,13µM,·
CCOc1ccc(NC(=O)CCNC(=O)Cn2cnc3ccccc3c2=O)cc1,–,–,–,–,–,–
Cc1ccc(C(=O)N/C(=C/C=C\c2ccccc2)C(=O)NCc2ccco2)cc1,–,–,–,–,45µM,–
Oc1ccc(/C=N/N(c2ccccc2)c2ccccc2)c(O)c1O,·,25.1µM,·,·,14.1µM,·
Cc1cc(C(C)(C)C)ccc1OCCCCN1CCCC1,–,–,–,–,?,7.1µM
COc1cc(/C=C/C(=O)OCC(=O)NCc2ccco2)ccc1OC(F)F,–,–,–,–,40µM,–
COc1ccc2c(c1)CCCC(Br)C2=O (stereo not drawn),–,·,–,?,·,50µM
Cc1ccc(CC(=O)Nc2cc(C)ccn2)cc1,–,–,–,–,–,–
CN(C)CCN(C(=O)c1ccc2ccccc2c1)c1nc2c(F)cc(F)cc2s1,–,–,·,–,50µM,?
Cc1cc(OCCn2nc(C(=O)O)c3ccccc3c2=O)ccc1C(C)C,–,–,–,–,–,–
Cc1cc(-c2c(C)[nH]n(-c3ccccc3)c2=O)n(-c2ccccc2)n1,–,–,–,–,·,–
CC(C)C(=O)NC(NC(=S)Nc1ccc(S(N)(=O)=O)cc1)C(Cl)(Cl)Cl (stereo not drawn),–,–,–,–,50.1µM,–
